Assay results from PubChem BioAssay AID463173 (ICCB-Longwood Screening Facility, Harvard Medical School, 2010).
Hit rate of the full screen: of about 52,000 compounds, about 4,300 (8.3%) were called active. For the sample, actives were picked, then their nearest neighbours and some compounds at random. A number with no mark means an inactive call. Cut-off read from the data, not from the text of the source: active = survival mostly below about 52% (no sharp cut-off); inactive = mostly above about 56%.

Each molecule was assayed on DeltatarO mutant (assay: growth inhibition of S. aureus wild type versus tarO mutant, primary screen, teichoic acid synthesis inhibitors, RN4220, OD600 (AID 463173)). Conditions: OD600, 18 h, active compounds read low, screened at 18.75 µg/mL (by protocol).

Structure (SMILES) | survival
COc1cc(Nc2nc3ccccc3c3nnc(C)n23)cc(OC)c1 | 37% (active)
Cc1ccccc1CNC(=O)C1CCN(S(=O)(=O)Cc2ccccc2)CC1 | 75%
CCN1CCN(CCCNC(=O)Cn2nc(C)n3c(cc4cc(C)ccc43)c2=O)CC1 | 98%
COc1ccc(OC)c(CCNC(=O)c2cnn(-c3ccccc3)c2C2CCN(C(=O)OC(C)(C)C)CC2)c1 | 73%
O=C(NCc1ccc(F)cc1)c1c2c(nc3ccccc13)C(=O)N(C1CCCCC1)C2 | 102%
Cc1ccc(CCNC(=O)CCSCc2ccc(Cl)cc2)cc1 | 82%
CCN(CC)CCNc1ncnc2c1cnn2-c1cc(Cl)ccc1C | 77%
O=C(Cn1c(=O)oc2cc(S(=O)(=O)N3CCCCCC3)ccc21)NCc1ccccc1Cl | 78%
Cc1ccc(CNC(=O)CN2C(=O)CCn3nc(-c4ccccc4)cc32)cc1 | 72%
CC(C)CCNC(=O)c1ccc2c(c1)nc1n2CCCCC1 | 86%
COc1cccc(Nc2cc(C)nc3ccccc23)c1 | 109%
CCOc1ccc2oc(=O)cc(CN3CCN(C(=O)c4ccc(F)cc4)CC3)c2c1 | 31% (active)
Cn1ncc2nc(SCC(=O)Nc3ccc(Br)cc3F)n(Cc3ccccc3)c(=O)c21 | 29% (active)
N#CC1=C2SCN(C3CCCCC3)CN2C(=O)CC1c1ccc(Cl)cc1 (configuration not stated) | 91%
Cc1nn(-c2cccc(Cl)c2)c2nc(-c3cccnc3)cc(C(F)(F)F)c12 | 45%
CCCCN(CC)C(=O)Cn1c(=O)n(-c2ccc(OCC)cc2)c(=O)c2c3c(sc21)CCCC3 | 89% (active)
O=C(N/N=C/c1ccco1)C1c2ccccc2Oc2ccccc21 | 96%
COc1ccc(C2C(C(=O)Nc3ccccc3)=C(C)Nc3nc(-c4ccccc4)nn32)cc1OC (configuration not stated) | 85%
CCN1CCC(N(Cc2ccc(F)cc2)C(=O)Nc2cc(Cl)ccc2C(=O)OC)CC1 | 85%

Structure (SMILES) | survival
Cc1cccc(NC(=O)Nc2cccs2)c1C | 93%
CCc1ccccc1NC(=O)Cn1nnc(C(=O)NCc2ccco2)c1N | 93%
COC(=O)c1ccc(-c2ccc(/C=N/NC(=O)CC3(C)OCCCO3)o2)cc1 | 96%
Cc1ccc(C)c(N2CCN(S(=O)(=O)c3ccc4[nH]c5c(c4c3)CCCCC5)CC2)c1 | 80%
Cc1cccc(OCc2cc(=O)n3c(-c4ccccc4)csc3n2)c1C | 77%
CC(=O)c1cccc(Nc2ncnc3c2cnn3-c2cccc(Cl)c2)c1 | 102%
CCOc1ccc(-n2c(=O)c3c(C)c(C)sc3n(CC(=O)C(C)(C)C)c2=O)cc1 | 121%
COc1ccc(/C=C/C(=O)Nc2cc(-c3nc4ccccc4o3)ccc2OC)cc1 | 50%
CCCCc1nn2c(=O)cc(COC(=O)c3cccc(Cl)c3)nc2s1 | 67%
CCCOc1ccc(-c2cccc(NS(=O)(=O)c3cc(OC)ccc3OC)c2)nn1 | 99%
Cc1ccc2nc(N3CCN(c4ccc(F)cc4)CC3)c3nnnn3c2c1 | 55%
CCOc1ccc2nc(NCCNC(=O)NCc3ccccc3)c(C#N)cc2c1 | 98%
COc1ccc(S(=O)(=O)C(C)(C)C)cc1 | 78%
COc1ccc(Cl)cc1NC(=O)c1cc2nc(-c3ccc(C)cc3)cc(C(F)(F)F)n2n1 | 78%
COc1ccccc1Cn1cc(C(=O)c2ccc(Cl)cc2)c(=O)c2ccccc21 | 83%
CCc1ccccc1NC(=O)CCC(=O)N1CC(C)Oc2ccc(C)cc21 (configuration not stated) | 62%
CCc1c(C)[nH][n+]2cnn(Cc3ccc(Cl)cc3)c2c1=O | 89%
CCN(c1ccccc1C)S(=O)(=O)c1nnc(NC(=O)c2ccco2)s1 | 41% (active)
Cc1cccc(C)c1OCC(=O)NCC1(N(C)C)CCCCC1 | 86%

Structure (SMILES) | survival
Cc1cc(C)cc(NS(=O)(=O)c2cc3[nH]c(=O)c(=O)[nH]c3cc2C)c1 | 87%
O=C(CC1N=C2c3ccccc3N=C(SCc3ccc(F)cc3)N2C1=O)NC1CCCCC1 (configuration not stated) | 124%
CCC(=O)C1=C(c2cccc([N+](=O)[O-])c2)N(C(=O)CC)n2c(nnc2C2CCCCC2)S1 | 91%
COc1ccc(NC(=O)c2sc3nc4c(cc3c2N)CN(Cc2ccccc2)CC4)c(OC)c1 | 47% (active)
Cc1cccc(N2C(=O)C(CC(=O)Nc3cccc(F)c3)N(CCc3ccncc3)C2=O)c1 (configuration not stated) | 75%
CCN(CC)S(=O)(=O)c1ccc2c(c1)N(CC(=O)Nc1c(C)cccc1C)C(=O)C1CCCN21 (configuration not stated) | 89%
COc1cc(C2c3c(oc4ccccc4c3=O)C(=O)N2c2ccccn2)cc(OC)c1OC (configuration not stated) | 146%
COc1ccccc1NC(=O)COC(=O)CC(C)(C)CC1=NS(=O)(=O)c2ccccc2N1 | -1% (active)
CCCCn1nc(CC(=O)O)c2ccccc2c1=O | 83%
CC(C)(C)NC(=O)c1cnn(-c2ccccc2)c1C1CCN(C(=O)OC(C)(C)C)CC1 | 78%
CCOc1cccc(C(=O)Nc2ccc3oc(-c4cccnc4)nc3c2)c1 | 56%
O=C1CN(C(=O)COc2ccc(Cl)cc2Cl)C(c2ccc(F)cc2)c2cc(F)ccc2N1 (configuration not stated) | 47% (active)
CCN1C(=O)/C(=C2\C=Cc3ccccc3N2CC)SC1=S | 77%
O=C(NC1=NCCS1)c1ccccc1 | 101%
Cc1ccc(CNC(=O)CCC(=O)N2Cc3ccccc3Oc3ncccc32)cc1 | 71%
COc1ccc(-c2nc(-c3ccccc3)c(-c3ccc(F)cc3)[nH]2)c(OC)c1C | 5% (active)
CC(=O)Nc1ccc(S(=O)(=O)Nc2cccc(-c3ccc(N4CCCCCC4)nn3)c2)cc1 | 83%
Cc1cccc(N2CCN(C(=O)CCc3nnc4n(CC(C)C)c(=O)c5ccccc5n34)CC2)c1C | 74%
COc1ccc(-c2nc(CSCC(=O)NCc3ccccc3Cl)c(C)o2)cc1OC | 46% (active)
